Reference: PubChem BioAssay AID1159580 (chemical genetic matrix, 2015)
“And” between values parts separate entries of the source, which are not always exact repeats. Identical values can stand only once. Hit rate of the full screen: of about 5,500 compounds, about 2,000 (36%) were called active. Another 18% or so got no clear call; they are omitted. Rule as the data show it: active = normalized growth mostly below about 0.91 (no sharp cut-off); inconclusive = no clear call, values can overlap the other calls; inactive = mostly above about 0.92. The list shows a part of the results.

Experiment: chemical genetic growth profiling, strain panel (AID 1159580);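 also: tested at 20 µM; growth read once vehicle control cultures reached saturation at 30 °C; 1 = growth at the plate median or of vehicle wells; lower values mean less growth of the strain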
Details: S. cerevisiae deletion strains, growth OD

Measured: normalized growth

CC(=O)Nc1ccc(O)cc1
inactive: locus YAL021C, strain ccr4, stronger effect = lower value 1.02 | locus YAL026C, strain drs2, stronger effect = lower value 1.02 | locus YAL030W, strain snc1, stronger effect = lower value 1.02 | locus YBL061C, strain skt5, stronger effect = lower value 1.02 | locus YBR009C, strain hhf1, stronger effect = lower value 1.01 | locus YBR021W, strain FUR4, stronger effect = lower value 1.09 | locus YBR023C, strain chs3, stronger effect = lower value 1.02 | locus YBR171W, strain sec66, stronger effect = lower value 1.02 | locus YBR229C, strain ROT2, stronger effect = lower value 0.985 | locus YBR231C, strain swc5, stronger effect = lower value 1.02 | locus YBR279W, strain paf1, stronger effect = lower value 1 | locus YCL011C, strain gbp2, stronger effect = lower value 1.01 | locus YCL016C, strain dcc1, stronger effect = lower value 1.01 | locus YCL029C, strain bik1, stronger effect = lower value 0.979 | locus YCL069W, strain vba3, stronger effect = lower value 1.01 | locus YCR088W, strain abp1, stronger effect = lower value 1.01 | locus YDL005C, strain med2, stronger effect = lower value 1.02 | locus YDL035C, strain GPR1, stronger effect = lower value 0.984 | locus YDL040C, strain nat1, stronger effect = lower value 1.01 | locus YDL074C, strain BRE1, stronger effect = lower value 1.05 | locus YDL101C, strain DUN1, stronger effect = lower value 1.01 | locus YDL134C, strain PPH21, stronger effect = lower value 0.985 | locus YDL185W, strain tfp1, stronger effect = lower value 0.935 | locus YDL192W, strain arf1, stronger effect = lower value 0.981 | locus YDR001C, strain nth1, stronger effect = lower value 1.02 | locus YDR069C, strain doa4, stronger effect = lower value 1.02 | locus YDR101C, strain arx1, stronger effect = lower value 0.988 | locus YDR137W, strain rgp1, stronger effect = lower value 1.01 | locus YDR159W, strain sac3, stronger effect = lower value 1.01 | locus YDR162C, strain NBP2, stronger effect = lower value 0.951 | locus YDR195W, strain ref2 1.01 | locus YDR297W, strain sur2, stronger effect = lower value 1.02 | locus YDR318W, strain mcm21, stronger effect = lower value 0.973 | locus YDR334W, strain swr1, stronger effect = lower value 1.02 | locus YDR335W, strain msn5, stronger effect = lower value 1.01 | locus YDR388W, stronger effect = lower value 0.988 | locus YDR392W, strain spt3, stronger effect = lower value 0.993 | locus YDR502C, strain sam2, stronger effect = lower value 1 | locus YEL003W, strain gim4, stronger effect = lower value 1.03 | locus YEL037C, strain rad23, stronger effect = lower value 1.02 | locus YEL061C, strain CIN8 (second series), stronger effect = lower value 1.01 | locus YEL061C, strain CIN8, stronger effect = lower value 0.971 | locus YER015W, strain faa2, stronger effect = lower value 1 | locus YER016W, strain bim1, stronger effect = lower value 0.987 | locus YER110C, stronger effect = lower value 0.992 | locus YER111C, strain swi4, stronger effect = lower value 1.01 | locus YER155C, strain BEM2 (second series), stronger effect = lower value 1.02 | locus YER155C, strain BEM2, stronger effect = lower value 0.978 | locus YER167W, strain BCK2, stronger effect = lower value 0.991 | locus YFR010W, strain ubp6, stronger effect = lower value 1.01 | locus YGL078C, strain dbp3, stronger effect = lower value 0.936 | locus YGL086W, strain mad1, stronger effect = lower value 0.987 | locus YGL167C, strain pmr1, stronger effect = lower value 1.03 | locus YGL173C, strain kem1, stronger effect = lower value 1.02 | locus YGL227W, strain vid30, stronger effect = lower value 1.02 | locus YGL240W, strain doc1, stronger effect = lower value 1.01 | locus YGL248W, strain PDE1, stronger effect = lower value 0.982 | locus YGL253W, strain hxk2, stronger effect = lower value 1.01 | locus YGR135W, strain pre9, stronger effect = lower value 0.996 | locus YGR229C, strain SMI1, stronger effect = lower value 0.972 | locus YGR252W, strain gcn5, stronger effect = lower value 1.16 | locus YHR013C, strain ard1, stronger effect = lower value 1.02 | locus YHR027C, strain rpn1, stronger effect = lower value 1.01 | locus YHR030C, strain SLT2, stronger effect = lower value 0.985 and 0.986 | locus YHR079C, strain IRE1 (second series), stronger effect = lower value 0.987 | locus YHR079C, strain IRE1, stronger effect = lower value 0.986 | locus YHR094C, strain hxt1, stronger effect = lower value 0.979 | locus YHR129C, strain ARP1, stronger effect = lower value 0.977 | locus YHR142W, strain chs7, stronger effect = lower value 1.01 | locus YHR200W, strain rpn10, stronger effect = lower value 0.983 | locus YIL066C, strain RNR3, stronger effect = lower value 0.977 | locus YIL073C, strain SPO22, stronger effect = lower value 1.04 | locus YIL125W, strain kgd1, stronger effect = lower value 0.944 | locus YIR030C, strain dcg1, stronger effect = lower value 0.977 | locus YJL092W, strain hpr5, stronger effect = lower value 1 | locus YJL095W, strain BCK1 (second series), stronger effect = lower value 1.02 | locus YJL095W, strain BCK1, stronger effect = lower value 1 and 0.986 | locus YJL115W, strain asf1, stronger effect = lower value 1.02 | locus YJL129C, strain trk1, stronger effect = lower value 1.01 | locus YJL134W, strain LCB3, stronger effect = lower value 0.981 | locus YJL154C, strain vps35, stronger effect = lower value 1.01 | locus YJL164C, strain tpk1, stronger effect = lower value 0.997 | locus YJL166W, strain qcr8, stronger effect = lower value 1 | locus YJL168C, strain set2, stronger effect = lower value 0.975 | locus YJL187C, strain SWE1 (second series), stronger effect = lower value 1.01 | locus YJR043C, strain POL32, stronger effect = lower value 0.978 | locus YJR066W, strain TOR1, stronger effect = lower value 0.99
